Compounds with a hit are over-represented: about 7% of the library has one in this group of screens.
rCAG binder: r(CAG) repeat RNA binding | inhibition, % at 3 µM | 370,000 tested, 1.3% active | TO-PRO-1 dye displacement fluorescence;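 active means inhibition above the plate cutoff, the mean of all test compounds on that plate plus 3 SD, cut at about 35% in these data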;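 further: higher means more dye released from RNA so lower well fluorescence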
KLK7 zymogen act: activators of human kallikrein-7 zymogen; purified proKLK7, EDANS-DABCYL substrate fluorescence; 100% is mature enzyme control, 0% vehicle; activation, % at 7 µM; 370,000 tested, 0.9% active;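 active means activation above the mean of all tested compounds plus 3 SD, computed per campaign excluding outliers beyond control limits, cut at about 13% in these data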
NR3A LBD binder: NR3A (human) ligand-binding domain modulation; Tm shift relative to glycine control, % at 25 µM; 340,000 tested, 2.5% active; AID 1259313; NR3A LBD differential scanning fluorimetry, Tm shift; 0% = protein alone, 100% = glycine-bound protein;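 active means melting temperature shift of at least 10% of the positive control shift, at one fixed dose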
ADAM10 inh: inhibitors of human ADAM10; AID 720582; recombinant ADAM10, EDANS/DABCYL FRET peptide cleavage, 3 h; 370,000 tested, 0.62% active; O14672; inhibition, % at 7 µM;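 active means inhibition above a per-campaign cutoff equal to the mean of compounds falling between control-based bounds plus 3 SD, cut at about 20% in these data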
ADAM17 inh: ADAM17 inhibition, QFRET primary screen; recombinant ADAM17, EDANS/DABCYL FRET peptide cleavage; inhibition, % at 6.95 µM; 370,000 tested, 0.83% active;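 active means inhibition above the mean of compounds lying between control limits plus 3 SD, set per campaign, cut at about 8.5% in these data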
AHR activator: activates the human aryl hydrocarbon receptor; activation, % at 5 µM; AHR-responsive luciferase reporter cells, luminescence; P35869; 320,000 tested, 2.5% active; in the data active means activation above about 47%
AHR act confirm: human AHR activation, confirmation; shares compounds with AHR activator; human cells, AHR-responsive luciferase reporter, luminescence; activation, % at 9 µM; 2,300 tested, 87% active; AID 2845; in the data active means activation above about 49%;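 further: HepG2 hepatoma cells carrying a DRE-driven firefly luciferase reporter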
PXR act counter: counter-screen for AHR activators: human PXR activators | shares compounds with AHR activator | cell-based PXR reporter, luciferase luminescence | activation, % at 11.6 µM | 2,300 tested, 88% active | AID 434939; in the data active means activation above about 11%;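 further: human hepatoma DPX-2 cells expressing full-length human PXR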
Target sequence (O75469 whole entry, looked up): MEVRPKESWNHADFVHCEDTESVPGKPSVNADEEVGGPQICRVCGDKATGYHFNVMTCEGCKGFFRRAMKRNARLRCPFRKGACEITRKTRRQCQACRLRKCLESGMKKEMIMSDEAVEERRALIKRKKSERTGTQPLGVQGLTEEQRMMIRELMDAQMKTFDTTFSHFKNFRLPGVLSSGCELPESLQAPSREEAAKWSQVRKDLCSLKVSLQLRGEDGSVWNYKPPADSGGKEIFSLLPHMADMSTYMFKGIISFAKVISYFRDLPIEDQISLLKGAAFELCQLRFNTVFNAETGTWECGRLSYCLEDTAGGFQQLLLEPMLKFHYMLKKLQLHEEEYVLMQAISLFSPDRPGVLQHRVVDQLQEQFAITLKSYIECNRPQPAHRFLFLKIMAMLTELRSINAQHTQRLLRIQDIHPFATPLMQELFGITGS
Numbers stand for hits; i = inactive; nt = no result shown.

SMILES	rCAG binder	KLK7 zymogen act	NR3A LBD binder	ADAM10 inh	ADAM17 inh	AHR activator	AHR act confirm	PXR act counter
COc1ccc(-c2csc(Nc3cccc(C)n3)n2)cc1	i	i	i	i	i	87.9	96.5	19.0
N#Cc1c(SCC(N)=O)nsc1SCc1ccc(Cl)cc1	i	i	i	i	i	80	84	36
O=C(NCCCn1ccnc1)c1cc(-c2cccs2)on1	i	i	i	i	i	143	458	46
CCCC(=O)N1CCC[C@]2(CC[C@H](CCC#N)O2)C1	i	i	nt	i	i	nt	nt	nt
Clc1ccc(-c2cc3ccccc3[nH]2)cc1	i	i	17	i	i	91	i	i
CC(=O)Nc1cc(-c2ccc(Cl)cc2)[nH]n1	i	i	i	i	i	95	160	nt
S=C(Nc1ccc(Cl)cc1)c1nc2ccccc2s1	i	i	i	i	i	130	112	13
Cc1ccc(-c2csc(N/N=C/C=C/c3ccccc3)n2)cc1	i	i	i	i	i	i	nt	nt
Cc1nc2ccc(NC(=O)c3oc4ccc(F)cc4c3C)cc2s1	nt	nt	i	nt	nt	86	121	20
COc1cc(C)nc(Nc2nc(C)c(C(C)=O)s2)n1	i	i	i	i	i	108	i	11
C/C(=N\N=c1/sc2ccccc2n1C)c1ccccn1	i	i	i	i	i	104	143	26
C=CCn1c(=N)n(CC(=O)c2cccc([N+](=O)[O-])c2)c2ccccc21	i	i	i	i	i	85	128	58
Cc1cc(Nc2ccc(Br)cc2)n2nc(C)nc2n1	i	i	i	i	i	107	88	nt
CN(C)c1oc(-c2ccccc2Cl)nc1P(=O)(c1ccccc1)c1ccccc1	i	i	i	i	i	i	nt	nt
Cc1cc(O)c(-c2cc(C(=O)Nc3sc4c(c3C(=O)NCc3ccco3)CCC4)[nH]n2)cc1C	i	i	i	i	i	i	nt	nt
C=CCN=C1NC(c2ccccc2C(F)(F)F)C(C(=O)OC)=C(C)N1Cc1ccc(C(F)(F)F)cc1 (stereo not given)	i	i	nt	i	i	nt	nt	nt
O=C(Oc1ccc(/C=N/NC(=O)c2ccccc2F)cc1)c1ccccc1	i	i	i	i	i	i	nt	nt
Cn1c(=NC(=O)C2CC2)sc2cccc(F)c21	i	i	i	i	i	100	119	23
NNC(=O)c1ccccc1-n1cccc1	i	i	i	i	i	121	i	i
COc1cccc(Cn2cc(COC(=O)NCC(C)C)nn2)c1	i	i	nt	i	i	nt	nt	nt
O=C(C[n+]1ccc(C(=O)N/N=C/c2ccc(OCc3ccccc3)cc2)cc1)c1ccccc1	i	i	i	i	i	i	nt	nt
Cn1c(=O)c2[nH]c(SCC(=O)NCCc3cccc(F)c3)nc2n(C)c1=O	i	i	nt	i	i	nt	nt	nt
CCn1c(C)c(C(C)=O)c(N2CCN(c3ccc(OC)cc3)CC2)nc1=S	i	i	i	i	i	86	i	26
O=C(NNS(=O)(=O)c1ccccc1)c1cc2cc3ccccc3nc2s1	i	i	i	i	i	i	nt	nt
O=c1[nH]c(/C=C/c2ccccn2)nc2ccccc12	i	i	i	i	i	i	nt	nt
SMILES	rCAG binder	KLK7 zymogen act	NR3A LBD binder	ADAM10 inh	ADAM17 inh	AHR activator	AHR act confirm	PXR act counter
COc1cccc(/C=C2\CC3(OC(=O)c4ccc(F)cc4)CCCN2C3)c1 (stereo not given)	i	i	nt	i	i	nt	nt	nt
Nc1cc2c3c(cccc3c1)C(=O)N(CCN1CCCC1)C2=O	i	i	i	i	i	142	201	nt
O=C(Nc1ccc2c(c1)OCCO2)C(=O)c1c[nH]c2ccccc12	i	i	i	i	i	i	nt	nt
COCC(=O)N1CCC(n2nccc2NC(=O)c2ccccc2OC)CC1	i	i	i	i	i	i	nt	nt
CCCCCCCCN1CN2Cc3ccc(C)cc3C2CS1(=O)=O (stereo not given)	i	i	nt	i	i	nt	nt	nt
O=C(O)C1=NN(c2cc(Cl)c(S(=O)(=O)O)cc2Cl)C(=O)C1	i	i	i	i	i	nt	nt	nt
Cc1ccc(NC(=O)c2ccc(CS(=O)(=O)Cc3ccccc3C)o2)cc1C	i	i	nt	i	i	nt	nt	nt
O=c1c2ccccc2nc(-c2ccco2)n1CCCn1ccnc1	i	i	i	i	i	83	103	23
COc1cccc2cc(-c3ccccc3)c(=O)oc12	i	i	i	i	i	i	nt	nt
COc1ccc(CN2C(=O)[C@]3(NCCc4c3[nH]c3ccc(OC)cc43)c3cc(F)ccc32)cc1	i	i	nt	i	i	nt	nt	nt
COc1ccc(C(=O)/C=C/c2ccc(O)cc2)c2c1CC(O)C(C)(C)O2 (stereo not given)	i	i	i	i	i	i	nt	nt
Cn1c(NC(=O)CCc2ccccc2)cc(=O)n(C)c1=O	i	i	i	i	i	149	109	24
OCCCNc1ncnc2c1[nH]c1ccccc12	i	i	i	i	i	i	nt	nt
CN1CCN(CCCNC(=O)c2ccc(CS(=O)(=O)c3ccc(Br)cc3)o2)CC1	i	i	i	i	i	81	i	12
c1ccc(-c2csc(=Nc3cccnc3)n2CC2CCCO2)cc1 (stereo not given)	i	i	i	i	i	80	55	97
COc1cccc(C(=O)NC2=NCCS2)c1	i	i	i	i	i	132.7	55.2	13.1
Cn1nc(C(=O)Nc2ccc3c(c2)OCO3)c2ccccc2c1=O	i	i	i	i	i	123.1	107.1	i
CCn1ncc(-c2cc(C(=O)O)no2)c1C	i	i	i	i	i	80	i	i
Cc1cc(Br)ccc1NC(=O)CN(C)C(=O)c1cc([N+](=O)[O-])ccc1N1CCOCC1	i	i	i	i	i	92	84	53
Nn1c(SCC(=O)N2CCOCC2)nnc1-c1cc(-c2ccc(Cl)cc2)n[nH]1	i	i	nt	i	i	nt	nt	nt
Cc1ccc(S(=O)(=O)NC(CCCNC(=O)OCc2ccccc2)C(=O)O)cc1 (stereo not given)	i	i	nt	i	i	nt	nt	nt
CN1C(=O)/C(=C/c2ccccc2OCc2ccc(C(=O)O)cc2)NC1=S	i	i	i	i	i	i	nt	nt
CC(=O)c1c(OCC(=O)O)ccc2c(C)cc(=O)oc12	i	i	i	i	i	i	nt	nt
O=c1oc(CCCO)cc2ccc(C#Cc3cccnc3)cc12	i	i	i	i	i	88	76	18

Assay outcomes (PubChem)
